Assay outcomes as filed in PubChem.
An excerpt weighted towards active compounds, which were near 3% of everything screened.
OvCa metastasis = Primary qHTS assay for Inhibitors of ovarian cancer metastasis using an organotypic tumor microenvironment (TME) model; SKOV3ip1-GFP adhesion/invasion on 3D omental model, fluorescence; Potency, µM (top dose mostly 45.8 µM), usual class: inhibitors; hit rate 0.1% among 46,000; further: nearly all actives have a fitted effect of over 65% in size
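qHTS, 4-pt dose (0.36-46 umol/L); SKOV3ip1-GFP, 1,200 cells/well, no FBS; primary omental fibroblast/mesothelial co-culture 48 h pre-grown; 2 h RT + 16 h 37 C; PBS wash, 4% PFA; GFP count 488/509 nm.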
p53null 39C kill = qHTS Screen for Compounds that Selectively Target Cancer Cells with p53 Mutations: Cytotoxicity of p53 Null Cells at the Nonpermissive Temperature | H1299 p53-null (neo) cells, 39C, ATPlite viability, 24 h | Potency, µM (doses to about 46.1 µM), most hits filed as cytotoxic | AID 904, 2007 | hit rate 0.97% among 55,000; further: nearly all actives have a fitted effect of over 50% in size
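Following overnight plating at 37C (600 cells/well), H1299-neo or H1299-p53A138V cells are dosed up to 46 uM. Incubation lasts 24 hr at 39C before ATP detection.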
PMP22 txn prim = Cell-based coincidence reporter assay to measure PMP22 gene transcription in S16 Pmp22-F2sN cells - Primary screen; Potency, µM (doses to about 57.5 µM), usual class: inhibitors; S16 Pmp22-F2sN Schwann cells, FLuc/NLuc coincidence luminescence, 24 h; hit rate 2% among 43,000; active means clear falling dose curves in both reporters; inconclusive means both reporters move, but less clearly or upward; inactive means either reporter flat; the % is the NLuc reporter signal
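qHTS, 1536-well. Cells seeded, compounds added by pin tool, 24 h 37C. Nano-Glo reagent 1 (lysis/FLuc), 10 min RT, read; Stop&Glo, 10 min RT, read NLuc.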
S16 viability = Cell viability qHTS assay in S16 Pmp22-F2sN cells. S16 Pmp22-F2sN Schwann cells viability, CellTiter-Glo, 24 h. Potency, µM (doses to about 57.5 µM), actives largely listed as cytotoxic. hit rate 0.48% among 43,000; further: nearly all actives have a fitted effect of over 65% in size
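Used to flag compounds lowering reporter output through toxicity, this quantitative HTS measures ATP-based CellTiter-Glo luminescence in S16 Pmp22-F2sN Schwann cells after 24 h compound exposure at 37C.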
p53null 32C tox = qHTS Screen for Compounds that Selectively Target Cancer Cells with p53 Mutations: Cytotoxicity of p53 Null Cells at the Permissive Temperature; Potency, µM (series often up to 46.1 µM), most hits filed as cytotoxic; hit rate 0.62% among 55,000; H1299-neo p53 null cells, ATP luminescence, 24 h, 32C; further: nearly all actives have a fitted effect of over 55% in size
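Cells lacking p53 (H1299-neo) are plated at 600 per well and allowed to settle overnight at 37C. Test compounds (up to 46 uM) are added and held 24 hours at 32C, then ATP is quantified by luminescence.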
mTORC1 inh = Acumen qHTS Assay for Inhibitors of the mTORC1 Signaling Pathway in MEF (Tsc2-/-, p53-/-) Cells: Sytravon | Tsc2-/- p53-/- MEF, phospho-rpS6 immunofluorescence/PI, 24 h | Potency, µM (highest dose often 38.3 µM), actives largely listed as inhibitors | hit rate 0.78% among 44,000; further: nearly all actives have a fitted effect of over 50% in size
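Plate MEFs (Tsc2-/-, p53-/-, empty vector) in DMEM/10% FBS; after 24 h add compound, incubate 24 h at 37 degree Celsius; fix in PFA/TX-100, block, stain phospho-rpS6 and 10 uM PI; scan at 488 nm; report % positive cells.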
Large screens that a line does not name were inactive. Unless noted, the call rests on the fitted dose curve; in most records, active means well fitted curve in the direction sought with a large enough effect; inconclusive means small, poorly fitted or top-dose-only effect, or another doubt; inactive means no such curve, though single readings can be large; an effect the other way counts as inactive or inconclusive.

CC1(C)CNc2cc(NC(=O)c3cccnc3NCc3ccncc3)ccc21	none (no result: p53null 39C kill, PMP22 txn prim, S16 viability, p53null 32C tox, mTORC1 inh)
O=C(CCc1ccc(O)cc1)c1c(O)cc(O)cc1O[C@@H]1O[C@H](CO)[C@H](O)[C@H](O)[C@H]1O	none (no result: p53null 39C kill, PMP22 txn prim, S16 viability, p53null 32C tox, mTORC1 inh)
Cc1ccccc1CCNC(=O)c1ccc2c(c1)nc1n2CCCCC1	p53null 39C kill 1.3µM, p53null 32C tox 2µM
Cc1nnc(N2CCC(C(=O)NCCc3ccccc3)CC2)c2nn(-c3ccc(Cl)cc3)c(C)c12	p53null 39C kill inconclusive
CSc1ccc(/C=C/c2nc3ccccc3n2S(=O)(=O)c2ccc(Br)cc2)cc1	p53null 39C kill 2.51µM, PMP22 txn prim inconclusive, S16 viability inconclusive, p53null 32C tox 3.16µM
O=S(=O)(Nc1cccc(Cl)c1)c1ccc2[nH]c3c(c2c1)CCCCCC3	p53null 39C kill inconclusive, PMP22 txn prim inconclusive, S16 viability inconclusive, p53null 32C tox 10µM
CCCCNC(=O)c1c(C)oc2ncn(CC(C)C)c(=O)c12	PMP22 txn prim 10.6µM, S16 viability inconclusive
COc1ccc2[nH]cc(CCNC(=O)Nc3cc(C)cc(C)c3)c2c1	p53null 39C kill 20µM
COc1ccc(S(=O)(=O)Nc2ccc3oc4c(c3c2)CCCC4)cc1	p53null 39C kill 22µM, mTORC1 inh inconclusive
CC(C)(C)n1ncc2c(=O)n(CC(=O)c3ccccc3)cnc21	p53null 39C kill 12.6µM (no result: OvCa metastasis, PMP22 txn prim, S16 viability, mTORC1 inh)
CCCS(=O)(=O)Nc1ccc(F)c(C(=O)c2c[nH]c3ncc(-c4ccc(Cl)cc4)cc23)c1F	none (no result: p53null 39C kill, PMP22 txn prim, S16 viability, p53null 32C tox, mTORC1 inh)
O=C(Cc1ccc(-c2ccc(OCCN3CCOCC3)cc2)cn1)NCc1ccccc1	none (no result: p53null 39C kill, PMP22 txn prim, S16 viability, p53null 32C tox, mTORC1 inh)
Cc1ccccc1Nc1c(-c2ccc(N3CCOCC3)cc2)nc2ccc(Cl)cn12	p53null 39C kill 13µM, p53null 32C tox inconclusive
COc1ccc(Cl)cc1NC(=O)C1CCN(c2nnc(C)c3c(C)n(-c4ccccc4)nc23)CC1	PMP22 txn prim inconclusive
CC(=O)c1cccc(NS(=O)(=O)c2ccc3[nH]c4c(c3c2)CCCCC4)c1	p53null 39C kill inconclusive, PMP22 txn prim inconclusive, S16 viability inconclusive, mTORC1 inh inconclusive
COc1ccccc1CCNC(=O)C1CCN(c2nnc(C)c3c(C)n(-c4ccc(C)cc4)nc23)CC1	OvCa metastasis inconclusive, p53null 39C kill 10µM, PMP22 txn prim inconclusive, S16 viability inconclusive
Cc1ccccc1CCNC(=O)c1ccc2c(c1)nc1n2CCOC1	p53null 39C kill 3.2µM, p53null 32C tox 7.9µM
Cc1ccc2nc(/C(C#N)=C/c3cccc(Br)c3)[nH]c2c1	PMP22 txn prim inconclusive, S16 viability inconclusive, mTORC1 inh 18.5µM
Cc1ccc(-n2ncc3c(N4CCCCCC4)ncnc32)cc1	PMP22 txn prim inconclusive, p53null 32C tox 3.16µM
CNC1[C@H](O)C(O[C@@H]2C(O)C(O[C@H]3O[C@H]([C@@H](C)NC)CC[C@H]3N)[C@@H](N)C[C@H]2N)OC[C@]1(C)O (stereo not given in full)	none (no result: p53null 39C kill, PMP22 txn prim, S16 viability, p53null 32C tox, mTORC1 inh)
CC(C)c1cnn2c(NCc3ccccc3)cc(N[C@@H](CO)[C@H](O)CO)nc12	none (no result: p53null 39C kill, PMP22 txn prim, S16 viability, p53null 32C tox, mTORC1 inh)
Cc1cc(OCC(=O)Nc2c(C(=O)c3ccccc3)oc3ccccc23)cc(C)c1Cl	none
CCOC(=O)N1CCN([N+]([O-])=NOc2ccc([N+](=O)[O-])cc2C#N)CC1	none (no result: p53null 39C kill, PMP22 txn prim, S16 viability, p53null 32C tox, mTORC1 inh)
NCc1c[nH]c(=S)n1[C@H]1CCc2c(F)cc(F)cc2C1	none (no result: p53null 39C kill, PMP22 txn prim, S16 viability, p53null 32C tox, mTORC1 inh)
Cc1cccc(C)c1NC(=O)Cn1c(=O)n(Cc2ccc(C(=O)NCc3ccco3)cc2)c(=O)c2sccc21	p53null 39C kill inconclusive, PMP22 txn prim inconclusive, p53null 32C tox inconclusive, mTORC1 inh inconclusive
CCCCCCn1c(/C=C/c2ccccc2)nc2ccccc21	p53null 39C kill 13µM
CCCOc1ccc(C(=O)Nc2ccc(NC(=O)c3ccccc3)c(Br)c2)cc1	PMP22 txn prim inconclusive, S16 viability inconclusive, mTORC1 inh 18µM
Cc1ccc2nc(-c3ccc(N4CCOCC4)cc3)c(Nc3ccccc3C)n2c1	p53null 39C kill 5µM, PMP22 txn prim inconclusive, p53null 32C tox inconclusive
C[C@@H](NCc1cc2ccccc2[nH]1)c1cccc2ccccc12	none (no result: p53null 39C kill, PMP22 txn prim, S16 viability, p53null 32C tox, mTORC1 inh)
COc1ccc(C(=O)Nc2c(C(=O)c3ccc(F)cc3)oc3ccccc23)cc1	p53null 39C kill inconclusive, PMP22 txn prim 10.2µM
